Results reported in the supplement of paper PMC10646978.
± gives the standard deviation.

Columns and labels:
Conditions in all cases: modulator concentration 10 µM
[1] = test system: RAW-Dual (murine macrophage reporter line); assay: NF-kB reporter (SEAP) activity fold change vs agonist alone; higher = enhanced NF-kB activity
How it was run: (§1)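 RAW-Dual murine macrophage reporter cells were plated at 50 000 per well in 384-well plates, pin-transferred compound to 10 μM final, and pre-incubated for 1 hour at 37 °C before a PRR agonist was added and the cells incubated overnight. NF-κB activity was read from supernatant SEAP with QUANTI-Blue at 620 nm absorbance, and IRF activity from Lucia luciferase with QUANTI-Luc by luminescence. Each signal was expressed as fold change by dividing by the mean agonist-only control on the same plate. Two replicate plates were averaged, with errors obtained by propagation.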

[2] = test system: RAW-Dual (murine macrophage reporter line); assay: IRF reporter (Lucia luciferase) activity fold change vs agonist alone; higher = enhanced IRF activity
How it was run: as §1

[3] = test system: RAW-Dual (murine macrophage reporter line); assay: viability score (confluency relative to resting cells, overnight) (fraction); higher = more viable, active = viable (0.7 or more)
How it was run: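 A compound met the cutoff when both of two confluency masks exceeded 70% of resting cells. Those masks were made with IncuCyte software from IncuCyte images of RAW-Dual macrophages treated overnight at 10 μM final. This is the basis of the viability score, which is confluency relative to resting cells.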

[4] = agonist: CpG ODN 1826 0.5 ug/mL

| SMILES | NF-kB reporter [1, 4] | NF-kB reporter ([1]; agonist: LPS 0.1 ug/mL) | NF-kB reporter ([1]; agonist: MPLA […]) | IRF reporter ([2]; agonist: 3'3'-cGAMP 10 ug/mL) | IRF reporter ([2]; agonist: LPS 0.1 ug/mL) | IRF reporter ([2]; agonist: MPLA […]) | viability score [3] |
| --- | --- | --- | --- | --- | --- | --- | --- |
| CCCCS(=O)(=O)N[C@@H](Cc1ccc(OCCCCC2CCNCC2)cc1)C(=O)O.Cl.O | 1.2 ± 0.34 | 1.05 ± 0.057 | 0.987 ± 0.075 | 0.907 ± 0.035 | 1.14 ± 0.23 | 1.26 ± 0.12 | 0.99 (active) |
| COC(=O)C1=C(C)N(C)C(C)=C(C(=O)OC)C1c1cccc(C(F)(F)F)c1 | 0.884 ± 0.069 | 1.07 ± 0.093 | 0.955 ± 0.082 | 0.995 ± 0.035 | 1.32 ± 0.22 | 0.976 ± 0.073 | 1.01 (active) |
| O=C(Nc1ccc([N+](=O)[O-])cc1Cl)c1cc(Cl)ccc1O [Prestw-40] | 1.12 ± 0.28 | 0.92 ± 0.052 | 0.938 ± 0.068 | 0.873 ± 0.064 | 1.12 ± 0.24 | 0.832 ± 0.13 | 1.01 (active) |
| Cc1ccc(S(=O)(=O)O)cc1.NC(=O)c1cccc2cn(-c3ccc([C@@H]4CCCNC4)cc3)nc12 | 0.0798 ± 0.0034 | 0.142 ± 0.017 | 0.372 ± 0.027 | 0.041 ± 0.0076 | 0.0678 ± 0.01 | 0.0808 ± 0.016 | 0.881 (active) |
| CCCCC(=O)N(Cc1ccc(-c2ccccc2-c2nn[nH]n2)cc1)[C@H](C(=O)O)C(C)C | 1.04 ± 0.16 | 1.03 ± 0.15 | 0.903 ± 0.05 | 0.589 ± 0.054 | 0.855 ± 0.14 | 0.704 ± 0.12 | 0.996 (active) |
| CC(=NNC(=O)CNc1ccccc1C)c1ccc(Br)cc1 | 1.09 ± 0.093 | 1.01 ± 0.14 | 1.03 ± 0.098 | 0.998 ± 0.032 | 1.23 ± 0.13 | 1.38 ± 0.19 | 0.982 (active) |
| CCOC(=O)C1=C(C)OC(N)=C(C#N)C1c1cc(C)c(OC)cc1C (stereo not given) | 0.925 ± 0.073 | 1.01 ± 0.11 | 0.898 ± 0.056 | 0.66 ± 0.11 | 0.987 ± 0.089 | 0.935 ± 0.17 | 1 (active) |
| O=C(O)CCCNc1c(C(=O)Nc2ccc(Cl)cc2)cc([N+](=O)[O-])cc1[N+](=O)[O-] | 0.817 ± 0.065 | 0.813 ± 0.057 | 0.942 ± 0.049 | 0.629 ± 0.022 | 1.11 ± 0.12 | 1.42 ± 0.24 | 0.511 (inactive) |
| O=C(c1cc2nc(-c3ccccc3)cc(-c3ccccc3)n2n1)N1CCCCCC1 | 0.999 ± 0.081 | 1.16 ± 0.077 | 0.976 ± 0.065 | 0.965 ± 0.035 | 1.37 ± 0.19 | 1.12 ± 0.078 | 1.02 (active) |
| COc1cccc(NC(=O)CN(c2cccc(Br)c2)S(C)(=O)=O)c1 | 0.906 ± 0.085 | 0.998 ± 0.074 | 0.919 ± 0.036 | 0.848 ± 0.092 | 0.937 ± 0.11 | 0.876 ± 0.078 | 0.998 (active) |
| CCC(=O)Nc1ccc(S(=O)(=O)NCC2CCN(Cc3ccccc3)CC2)c(C)c1 | 0.787 ± 0.038 | 0.961 ± 0.076 | 1.08 ± 0.058 | 1.14 ± 0.053 | 1.37 ± 0.23 | 1.49 ± 0.43 | 0.967 (active) |
| CC(=O)c1ccc(NC(=O)CSc2ccc(-c3ccc4c(c3)OCO4)nn2)cc1 | 0.846 ± 0.28 | 1.04 ± 0.096 | 0.981 ± 0.11 | 0.955 ± 0.034 | 1.02 ± 0.2 | 1.03 ± 0.11 | 0.99 (active) |
| Cc1cccc(N=c2scc(-c3ccc([N+](=O)[O-])cc3)n2-c2cccc(C)c2C)c1C | 0.863 ± 0.065 | 1.04 ± 0.078 | 0.906 ± 0.054 | 0.864 ± 0.029 | 1.37 ± 0.088 | 1.11 ± 0.16 | 1 (active) |
| NC(=O)CC[C@@H](N)C(=O)O | 1.16 ± 0.31 | 1.05 ± 0.059 | 0.953 ± 0.068 | 0.946 ± 0.046 | 1.37 ± 0.2 | 1.23 ± 0.17 | 1.01 (active) |
| COc1cc2nc(N3CCN(C(=O)c4ccco4)CC3)nc(N)c2cc1OC [Prestw-947] | 0.258 ± 0.041 | 1.09 ± 0.083 | 1.14 ± 0.11 | 1.59 ± 0.049 | 1.28 ± 0.18 | 1.48 ± 0.33 | 0.971 (active) |
